Data from PubChem BioAssay.
Calls of active or inactive are those of the source.

What was measured:
[1] = system: Human papillomavirus type 1a protein E7 (residues 44-93); experiment: HPV1a E7 fragment binders on microarrays, primary screen, biochemical, small-molecule microarray, residues 44-93, 635 nm fluorescence (AID 1108); conditions: small-molecule microarray binding, fluorescence 635 nm; higher = more signal;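 also: E7 fragment applied at 1 µg/mL in TBST for 1 h at 4 C; score combines spot fluorescence with its signal to noise ratio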
[2] = modulators of HCV replicon luciferase signal, primary screen, HCV replication inhibitor project, Huh7 cells, luciferase reporter (AID 1109); conditions: 48 h, higher = more signal;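 also: huh7 hepatoma cells harbouring a luciferase neomycin HCV replicon reporter; luciferase luminescence as measure of HCV replicon replication; test concentration not given here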
[3] = target: Left-right determination factor 2 (Homo sapiens) (UniProt O00292); experiment: LEFTY2 binders on small-molecule microarrays, primary screen, biochemical, small-molecule microarray, 635 nm fluorescence scan (AID 1110); conditions: LEFTY2 binding, higher = more signal
Chain of Left-right determination factor 2 (Homo sapiens) (O00292 whole entry, looked up): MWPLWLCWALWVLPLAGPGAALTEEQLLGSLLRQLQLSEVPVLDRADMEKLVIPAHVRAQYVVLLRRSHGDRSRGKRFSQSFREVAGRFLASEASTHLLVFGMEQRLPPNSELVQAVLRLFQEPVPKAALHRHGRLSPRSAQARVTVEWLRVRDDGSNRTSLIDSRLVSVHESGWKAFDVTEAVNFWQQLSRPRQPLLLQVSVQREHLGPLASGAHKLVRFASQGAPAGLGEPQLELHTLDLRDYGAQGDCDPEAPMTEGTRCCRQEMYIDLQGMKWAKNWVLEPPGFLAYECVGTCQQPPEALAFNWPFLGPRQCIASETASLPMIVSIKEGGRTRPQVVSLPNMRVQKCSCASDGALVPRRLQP

[4] = target: Calmodulin-1 (Homo sapiens) (UniProt P0DP23); experiment: CALM1 binders on microarrays, EGTA buffer, profiling panel, biochemical, small-molecule microarray, Cy5-labelled CALM1 (AID 1111); conditions: Cy5-CALM1 binding fluorescence, higher = more signal;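 also: labelled calmodulin applied in Tris saline Tween buffer holding calcium plus EGTA and DTT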
[5] = target: Calmodulin-1 (Homo sapiens) (UniProt P0DP23); experiment: calcium-bound CALM1 binders on microarrays, profiling panel, artefact control for SMM control-protein annotation, biochemical, small-molecule microarray, Cy5-labelled CALM1, plus calcium (AID 1112); conditions: Cy5-CALM1 binding fluorescence, higher = more signal;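 also: score merges spot fluorescence with signal to noise from triplicate slides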
[6] = small-molecule microarray binders of probe aWnt5a, primary screen, biochemical, biotinylated probe, 635/667 nm fluorescence (AID 1113); conditions: higher = more signal;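 also: score merges 667 nm fluorescence intensity with signal-to-noise per printed feature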
[7] = small-molecule microarray binders of probe aShh, primary screen, biochemical, biotinylated probe, 635/667 nm fluorescence (AID 1114); conditions: higher = more signal;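 also: probe is biotin-labelled aShh protein from a stem cell growth factor screen; measures binding of labelled protein to compounds printed on the slide; score merges feature fluorescence at 667 nm with signal-to-noise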
[8] = small-molecule microarray binders of probe aNog, primary screen, biochemical, biotinylated probe, 635/667 nm fluorescence (AID 1115); conditions: higher = more signal;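 also: probe is biotinylated aNog protein used at 0.15 µg/mL for 1 h at 4 C; z-score combines 667 nm fluorescence of each spot with its signal to noise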
[9] = target: Torsin-1A-interacting protein 1 (Homo sapiens) (UniProt Q5JTV8); experiment: LAP1 binders from COS7 cell lysate, primary screen, small-molecule microarray, 635/667 nm fluorescence (AID 1116); conditions: COS7-hLAP1 lysate binding, 635 nm fluorescence, higher = more signal
Chain of Torsin-1A-interacting protein 1 (Homo sapiens) (Q5JTV8 whole entry, looked up): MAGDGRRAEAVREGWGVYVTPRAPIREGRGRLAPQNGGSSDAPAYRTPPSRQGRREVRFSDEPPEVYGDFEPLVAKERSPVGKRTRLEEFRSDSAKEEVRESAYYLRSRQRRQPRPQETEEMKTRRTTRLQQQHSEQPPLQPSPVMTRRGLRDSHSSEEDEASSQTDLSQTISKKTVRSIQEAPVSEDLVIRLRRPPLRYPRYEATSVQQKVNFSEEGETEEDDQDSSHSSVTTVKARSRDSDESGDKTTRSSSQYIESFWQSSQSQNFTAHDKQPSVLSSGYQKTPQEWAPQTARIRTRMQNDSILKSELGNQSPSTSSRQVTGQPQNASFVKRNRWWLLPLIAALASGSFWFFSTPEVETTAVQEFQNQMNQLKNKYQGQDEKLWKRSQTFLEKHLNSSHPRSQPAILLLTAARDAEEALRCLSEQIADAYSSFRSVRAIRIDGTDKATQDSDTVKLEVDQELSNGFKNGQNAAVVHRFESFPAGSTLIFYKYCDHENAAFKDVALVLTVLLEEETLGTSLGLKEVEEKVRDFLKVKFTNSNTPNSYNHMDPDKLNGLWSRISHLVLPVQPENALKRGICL

[10] = target: Alpha-bungarotoxin (Bungarus multicinctus) (UniProt P60615); experiment: alpha-bungarotoxin binders on microarray, profiling panel, artefact control for SMM control protein annotation, biochemical, small-molecule microarray, Alexa647 label, 635/667 nm fluorescence (AID 1117); conditions: alpha-BTX-A647 binding fluorescence, higher = more signal
Chain of Alpha-bungarotoxin (Bungarus multicinctus) (P60615 whole entry, looked up): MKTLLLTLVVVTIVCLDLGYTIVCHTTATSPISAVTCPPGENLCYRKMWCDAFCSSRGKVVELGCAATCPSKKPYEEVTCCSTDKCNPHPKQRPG

[11] = target: Albumin (Bos taurus) (UniProt P02769); experiment: bovine serum albumin binders on microarray, profiling panel, artefact control for SMM control protein annotation, biochemical, small-molecule microarray, Alexa647 label, 635/667 nm fluorescence (AID 1118); conditions: BSA-A647 binding, fluorescence 635 nm, higher = more signal;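 also: score merges 667 nm emission intensity and signal-to-noise per printed compound spot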
Chain of Albumin (Bos taurus) (P02769 whole entry, looked up): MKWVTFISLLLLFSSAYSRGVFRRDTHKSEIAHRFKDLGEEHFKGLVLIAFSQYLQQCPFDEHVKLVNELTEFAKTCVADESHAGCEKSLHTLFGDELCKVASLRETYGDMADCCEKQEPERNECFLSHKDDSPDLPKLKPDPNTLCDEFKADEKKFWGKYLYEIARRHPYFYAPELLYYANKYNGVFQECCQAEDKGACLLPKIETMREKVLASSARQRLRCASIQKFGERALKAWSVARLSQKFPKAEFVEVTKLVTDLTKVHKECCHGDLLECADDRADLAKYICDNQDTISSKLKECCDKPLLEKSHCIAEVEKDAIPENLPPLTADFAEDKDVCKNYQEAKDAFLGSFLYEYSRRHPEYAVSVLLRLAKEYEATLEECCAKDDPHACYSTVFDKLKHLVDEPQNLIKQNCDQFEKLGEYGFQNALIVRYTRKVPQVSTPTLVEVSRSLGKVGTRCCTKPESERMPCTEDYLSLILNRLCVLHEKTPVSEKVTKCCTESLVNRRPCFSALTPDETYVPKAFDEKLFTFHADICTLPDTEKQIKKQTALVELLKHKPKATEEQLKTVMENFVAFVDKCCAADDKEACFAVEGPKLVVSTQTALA

[12] = small-molecule microarray binders of probe aXIP, primary screen, biochemical, NeuroSMM set, 635/667 nm fluorescence (AID 1119); conditions: higher = more signal, called active from +8 up or from −8 down;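 also: probe is the protein aXip251-270 applied at 1 µg/mL to compound-printed slides; binding of probe to printed compounds measured as 667 nm fluorescence plus signal to noise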
[13] = small-molecule binders of probe aNOTCH3, primary screen, biochemical, small-molecule microarray, 635/667 nm fluorescence (AID 1120); conditions: higher = more signal;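 also: probe is a biotin-tagged antibody raised against NOTCH3 rather than NOTCH3 protein; score merges spot fluorescence near 667 nm with spot signal to noise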
[14] = small-molecule binders of probe aNOTCH2, primary screen, biochemical, small-molecule microarray, 635/667 nm fluorescence (AID 1121); conditions: higher = more signal;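 also: score merges feature fluorescence read at 667 nm with its signal to noise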
[15] = target: Carbonic anhydrase 2 (Homo sapiens) (UniProt P00918); experiment: CAII small-molecule binders, profiling panel, biochemical, small-molecule microarray, Alexa647-labelled CAII (AID 1122); conditions: CAII-A647 binding fluorescence, higher = more signal
[16] = COS7 lysate on small-molecule microarray, probe aHis, 635 nm (AID 1123); conditions: COS7 cell lysate, fluorescence, higher = more signal;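 also: z-score combines 667nm fluorescence intensity with signal-to-noise per printed compound spot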
[17] = compound binding in COS7 lysate, probe aLAP1, primary screen, cell lysate, small-molecule microarray (AID 1124); conditions: probe aLAP1, fluorescence, higher = more signal;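 also: lysate comes from COS7 cells expressing LAP1 and is applied at 0.3 µg/mL; score merges spot fluorescence near 667 nm with signal-to-noise over triplicate slides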
[18] = system: Sam68 (KHDRBS1); experiment: Sam68 small-molecule binders, primary screen, biochemical, small-molecule microarray, 635 nm fluorescence (AID 1125); conditions: small-molecule microarray binding, higher = more signal;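 also: score merges 667 nm channel intensity with signal to noise over triplicate slides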
[19] = system: Chordin-like protein 2 (CHRDL2); experiment: CHRDL2 small-molecule binders, primary screen, biochemical, small-molecule microarray, 635 nm fluorescence (AID 1126); conditions: small-molecule microarray binding, fluorescence 635 nm; higher = more signal;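 also: printed compound slides probed with Chrdl2 protein at 4 µg/mL for 1 h at 4 C; score merges 667 nm emission intensity with signal to noise over three replicate slides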
[20] = target: Concanavalin-A (Canavalia ensiformis) (UniProt P02866); experiment: ConA small-molecule binders, primary screen, artefact control for SMM control protein annotation, biochemical, small-molecule microarray, Alexa647 label, 635 nm (AID 1127); conditions: ConA-A647 binding fluorescence, higher = more signal;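 also: z combines 667 nm emission intensity with signal-to-noise across three replicate slides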
Chain of Concanavalin-A (Canavalia ensiformis) (P02866 whole entry, looked up): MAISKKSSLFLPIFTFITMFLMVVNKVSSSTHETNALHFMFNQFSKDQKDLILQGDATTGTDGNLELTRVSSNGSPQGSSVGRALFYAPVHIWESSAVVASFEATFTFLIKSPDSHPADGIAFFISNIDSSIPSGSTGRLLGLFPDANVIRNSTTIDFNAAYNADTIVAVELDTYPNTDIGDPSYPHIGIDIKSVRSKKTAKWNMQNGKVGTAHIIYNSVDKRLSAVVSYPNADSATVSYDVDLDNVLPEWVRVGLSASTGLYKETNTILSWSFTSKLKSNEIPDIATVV

Structure (SMILES)	composite z-score [1]	z-score [2]	composite z-score [3]	composite z-score [4]	composite z-score [5]	composite z-score [6]	composite z-score [7]	composite z-score [8]	composite z-score [9]	composite z-score [10]	composite z-score [11]	composite Z-score [12]	composite z-score [13]	composite z-score [14]	composite z-score [15]	composite z-score [16]	composite z-score [17]	composite z-score [18]	composite z-score [19]	composite z-score [20]
CO[C@H]1COC(=O)CC=C[C@H](C)[C@@H](OC)COC(=O)CC=C[C@@H]1C	-0.366	-0.0985	0.724	-1.61	-1.87	-0.181	0.126	-0.63	-0.0807	-0.86	-0.683	0.142 (inactive)	-0.155	-0.14	-0.782	-0.702	-0.36	-0.294	1.21	-1.25
O=C1C2C=CC(C(O)c3ccccc3)N(n3cnnc3)C2C(=O)N1Cc1ccccc1 (stereo not given)	-0.447	0.573	-0.237	0.206	-0.372	0.0357	-0.0594	0.319	0.327	0.449	0.878	0.0912 (inactive)	0.0562	-0.0136	0.565	0.775	-0.333	-0.493	0.0921	0.161
C=C(CCCC)C(=O)CC[C@@H](OC(C)=O)c1ccccc1OCCO	-1.03	-3.42	-0.941	-0.923	-1.13	-0.154	0.0278	-0.618	-0.572	-1.31	-0.993	2.25 (inactive)	-0.13	-0.117	0.638	-0.429	1.23	-0.665	-0.646	-1.43
Cc1ccc([C@@H]2CC=C(C(=O)O)[C@H](c3ccccc3)N2S(=O)(=O)c2ccc(C)cc2)cc1	0.961	0.712	-0.23	2.35	0.535	0.0599	0.374	1.05	1.9	1.79	1.02	1.1 (inactive)	0.254	0.0344	0.546	2.36	0.581	1.31	-2.11	1.22
CCCCCCc1nc(C2CC2)c(C)c2c1[Si](C(C)C)(C(C)C)OC2	-0.497	0.127	-0.127	-0.682	-0.111	-0.124	-0.0146	-0.353	-0.147	0.342	-1.57	0.485 (inactive)	-0.0647	-0.0942	-0.364	-0.641	-0.35	-1.28	0.63	-0.693
